# Shown are actives, neighbours in structure and some others; about 21% of the full set was active somewhere.
# Pf growth 48h: Primary qHTS for delayed death inhibitors of the malarial parasite plastid, 48 hour incubation; P. falciparum luciferase growth in erythrocytes, 48 h; 5.9% of 310,000 active; AID 504832, 2011; Potency, µM (doses to about 28.7 µM), for inactives: at the top dose activity change, negative = inhibition, most hits filed as inhibitors; also: potency is read from the fitted curve at half-maximal effect; % is scaled to controls: 0 for no effect and ±100 for the full control effect
#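 Cell-based growth assay: transgenic P. falciparum expressing firefly luciferase, cultured in red cells within RPMI 1640 containing 0.5% w/v Albumax, 24 mM bicarbonate and gentamycin. A drop in luciferase activity indicates inhibition.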
# NS1 function inh: qHTS Assay for Inhibitors of Influenza NS1 Protein Function; Potency, µM (highest dose often 46.1 µM), inactives show at the top dose activity, positive = more growth; AID 2326, 2010; 0.4% of 270,000 active; calls by dose curve; also: potency is read from the fitted curve at half-maximal effect; actives are rising curves; nearly all actives have a fitted effect of over 50% in size
#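 In this qHTS, NS1 from influenza A is expressed in budding yeast, where it slows growth. Cells are switched from glucose to 2% galactose medium (pH 6.0, -URA), treated with compound, and growth recovery is read at OD600.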
# Pf growth 96h: Primary qHTS for delayed death inhibitors of the malarial parasite plastid, 96 hour incubation. P. falciparum luciferase reporter growth, 96 h. 6.9% of 320,000 active. AID 504834, 2011. Potency, µM (series often up to 28.7 µM), without a hit: at the highest dose activity change, negative = inhibition, hits mostly inhibitors; also: potency is read from the fitted curve at half-maximal effect; % is scaled to controls: 0 for no effect and ±100 for the full control effect
#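 Compounds incubated with erythrocytes infected by luciferase-expressing P. falciparum (2% hematocrit, 0.05% parasitemia final) for 96 hours, 37 C in 5% CO2. Growth inhibition scored as decreased luciferase luminescence.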
# Shiga inhibitor: A qHTS for Small Molecule Inhibitors of Shiga Toxin | Vero cells, Shiga toxin protein synthesis inhibition reporter | inhibition, % at 38.7 µM | 9.2% of 290,000 active; in the data active = inhibition mostly above about 28%, no sharp cut-off; inactive = mostly below about 43%; also: 0% is about no effect
# Cycloheximide cs: Cycloheximide Counterscreen for Small Molecule Inhibitors of Shiga Toxin | max response, % | AID 2314, 2010 | 12% of 300,000 active | cell reporter, cycloheximide protein synthesis inhibition counterscreen; in the data active = max response mostly above about 13%, no sharp cut-off; inactive = mostly below about 14%; also: read at 38.3 µM for the half of the compounds with a filed dose; 0% is about no effect
# * = called active by the depositor; i = inactive; ? = inconclusive; . = not tested or not shown; [ ] = another dose, or the depositor's remark. Unless noted, calls follow the shape of the dose curve; as a rule, active = well fitted inhibition curve with a large enough effect; inconclusive = small, poorly fitted or top-dose-only effect, or another doubt; inactive = no such curve, though single readings can be large or run the other way.
SMILES,Pf growth 48h,NS1 function inh,Pf growth 96h,Shiga inhibitor,Cycloheximide cs
COc1cc(/C=N/n2c(SC)nnc(C(C)(C)C)c2=O)ccc1O,2.2%,22.0%,18.4%,-11.8,-8.1
Cc1ccc(S(=O)(=O)N(C)CC(O)Cn2c3ccccc3c3ccccc32)cc1 (centres undefined),?,-28.5%,-24.8%,-17.3,12.2
CC(Sc1nc(-c2ccccc2)cc(C(F)(F)F)n1)C(=O)N1CCOCC1 (centres undefined),?,13.3%,1.65µM*,-6.0,-4.7
CCc1nc2c(sc3nc4c(cc32)COC(C)(C)C4)c(=O)n1Cc1ccccc1,?,10.1%,?,-2.2,-4.2
CN(C)S(=O)(=O)n1cc(/C=C(\NC(=O)c2ccccc2)C(=O)N2CCCC2)c2ccccc21,?,16.0%,?,-8.7,-2.2
O=C(COc1ccccc1)Nc1ccc(Cl)cc1C(=O)c1ccccc1,-15.7%,-0.6%,-4.2%,-3.4,5.1
Cc1cc(NC(=S)Nc2cccc3ccccc23)n[nH]1,55.3%,.,?,70.4*,27.6*
Cc1ccc(CNS(=O)(=O)c2cc3c(cc2C)NC(=O)CO3)cc1,?,-1.1%,4.15µM*,-1.4,-2.5
Clc1cccc(Cl)c1-c1noc(-c2ccno2)n1,?,-1.3%,26.9%,-11.7,3.8
CCCCCn1c2c(c(=N)c3ccccc31)CCC2,0.657µM*,-8.8%,?,-9.7,1.6
CCC(C)NC(=O)COC(=O)c1oc2ccccc2c1CSc1ccc(Cl)cc1 (centres undefined),23.8%,10.9%,19.5%,-9.8,-2.2
CC(=O)Nc1ccc(NC(=O)/C(=C/c2ccco2)NC(=O)c2ccccc2)cc1,10.4%,7.9%,?,1.4,-3.8
Cc1nc2ccc(NC(=O)C3COc4ccccc4O3)cc2s1 (centres undefined),183.0%,-0.2%,117.0%,84.5*,40.9*
CC1C/C(=N\NC(N)=S)c2cc(Cl)ccc2S1 (centres undefined),?,5.1%,1.85µM*,-12.0,-2.2
O=C(Cc1ccccc1)Nc1ccc(NC(=S)NC(=O)c2ccccc2)cc1,-10.9%,6.2%,?,20.0,-2.7
Cc1ccccc1C1=NC(c2ccc(F)cc2F)ON1 (centres undefined),124.6%,1.2%,.,85.5,30.4*
O=C(COC(=O)/C=C/c1cccc(Br)c1)Nc1cccc(S(=O)(=O)NC2=NCCC2)c1,12.2%,.,29.0%,.,.
CC1CCCN(S(=O)(=O)c2cccc(-c3cn4cccnc4n3)c2)C1 (centres undefined),-13.6%,-16.8%,?,0.9,-5.1
CCCCS(=O)(=O)N1CN(S(=O)(=O)CCCC)C2NC(=O)NC21 (centres undefined),35.6%,?,113.5%,21.9,45.2*
Cc1nc2cc(NC(=O)C3COc4ccccc4O3)ccc2s1 (centres undefined),114.2%,-14.3%,37.7%,54.2*,60.6*
CC(C(=O)NC1C=CS(=O)(=O)C1)N1C(=O)/C(=C\c2ccccc2)SC1=S (centres undefined),-11.8%,-17.0%,?,23.7*,23.1*
O=C(O)/C=C/C(=O)NNC(=O)c1ccc(Cl)cc1Cl,?,12.6%,-0.4%,58.4*,27.0*
Cc1ccccc1-n1c(SCC(=O)N2CCN(c3ccccn3)CC2)nnc1N1CCOCC1,?,.,-18.3%,.,.
Cc1[nH]n(-c2ccc([N+](=O)[O-])cc2)c(=O)c1C=NCCc1c(C)[nH]c2ccccc12,?,5.8%,32.1%,-12.5,-0.5
O=C(O)Cn1cc(/C=C2\SC(=O)N(c3ccccc3)C2=O)c2ccccc21,-0.2%,5.7%,18.4%,31.6,15.8*
SMILES,Pf growth 48h,NS1 function inh,Pf growth 96h,Shiga inhibitor,Cycloheximide cs
CC(C)NC(=O)CSc1nc(N)c(NC(=O)c2ccco2)c(=O)[nH]1,10.0%,.,0.0%,8.4,0.5
Fc1cccc(Cl)c1CSC1=NCCS1,60.0%,6.9%,37.2%,61.5*,34.7*
COc1ccc(S(=O)(=O)Nc2cc(SCC(=O)O)c(O)c3ccccc23)cc1,4.15µM*,3.3%,?,-8.5,1.5
CC(C)(C)c1ccc(OCCC(=O)Nc2cccc(S(=O)(=O)N3CCOCC3)c2)cc1,?,-6.7%,77.9%,-9.4,2.8
C/C(=N\Nc1ccc(Cl)cc1)c1ccncc1,?,-42.8%,?,47.4,21.1*
CCc1nc(SCc2ccccc2C#N)n[nH]1,-11.9%,2.3%,9.28µM*,2.3,-2.0
CN(C)C=Nc1ccccc1C1C=NNC1=O (centres undefined),0.4%,0.0%,-25.0%,52.0*,22.9*
CCN1/C(=N\N)c2cccc3cccc1c23,-7.8%,6.0%,?,-4.9,-6.0
CC1CC(OC(=O)C(O)c2ccccc2)CC(C)(C)C1 (centres undefined),-3.2%,.,11.5%,11.7,-5.5
Cc1ccc(/C=N/NC(=O)NC23CC4CC(CC(C4)C2)C3)o1,?,1.3%,?,149.5*,28.5*
Cc1ccc(C)c(N2CCN(C(=O)C34CC5CC(C3)CC(n3nnc(C)n3)(C5)C4)CC2)c1,10.4µM*,0.6%,?,11.7,1.5
COc1cccc(C(=O)NCCC2=CCCCC2)c1,.,-78.1%,274.6%,74.2*,30.2*
CC(C)c1ccc(O)c(NC(=O)c2cncc(Br)c2)c1,?,-3.0%,?,36.3*,18.5*
Cc1cccc(NC(=S)NCc2ccc(F)cc2)c1C,?,-25.7%,?,1.8,-3.8
CCN(C(=O)c1cc2ccccc2oc1=O)c1ccccc1,.,-9.4%,.,42.1,24.3*
CN(C)S(=O)(=O)c1cccc(COC(=O)c2cc([N+](=O)[O-])ccc2N2CCOCC2)c1,13.1µM*,.,10.4µM*,.,.
Cc1nc(-c2ccccc2)sc1C(=O)NN,117.7%,.,34.1%,-9.8,-8.4
CCOc1ncccc1C(=O)OCC(=O)Nc1cccc(S(N)(=O)=O)c1,10.2%,.,18.6%,6.5,15.5
O=S(=O)(c1ccccc1)N1CCN=C1SCc1cccc(Cl)c1,?,-20.4%,11.7µM*,-1.8,-4.8
CCCSc1nc2sc3c(c2c(=O)[nH]1)CCN(Cc1ccccc1)C3,?,3.7%,4.15µM*,18.4,12.2
c1ccc2[nH]c(SCC3CCCCO3)nc2c1 (centres undefined),i,3.2%,i,104.6*,34.2*
O=C(O)c1csc(-c2cccc(Cl)c2)n1,34.9%,-7.4%,38.5%,4.5,9.7*
CCOc1ccc2nc(N(CCN(CC)CC)C(=O)c3cccc([N+](=O)[O-])c3)sc2c1,7.2%,.,-7.5%,15.6,-4.8
C/C(=N\OC(=O)NC(C)C)c1sc(-c2ccc(Cl)cc2)nc1C,94.2%,-27.6%,138.0%,111.6*,33.6*

# Assay outcomes deposited in PubChem by National Center for Advancing Translational Sciences (NCATS).
